# High-throughput results deposited in PubChem BioAssay by National Center for Advancing Translational Sciences (NCATS).
# This excerpt belongs to a sample that is enriched for hits.
# FBPA Giardia inh – Giardia lamblia aldolase inhibition; Potency, µM (doses to about 59.6 µM), for inactives: at the top dose activity, negative = inhibition, usual class: inhibitors; A8B2U2; purified Giardia FBPA; actives 0.71% (n = 290,000); further: nearly all actives have a fitted effect of over 55% in size
# Target sequence (A8B2U2 whole entry, looked up): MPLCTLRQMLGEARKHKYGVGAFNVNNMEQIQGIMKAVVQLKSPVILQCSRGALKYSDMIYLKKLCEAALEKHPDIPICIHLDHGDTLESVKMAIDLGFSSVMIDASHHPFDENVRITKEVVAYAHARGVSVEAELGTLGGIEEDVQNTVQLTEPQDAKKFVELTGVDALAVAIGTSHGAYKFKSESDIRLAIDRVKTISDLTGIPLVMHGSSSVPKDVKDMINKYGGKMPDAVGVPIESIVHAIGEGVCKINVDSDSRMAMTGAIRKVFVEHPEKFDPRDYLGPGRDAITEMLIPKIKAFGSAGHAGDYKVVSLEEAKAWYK
#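 40 nM FBPA preincubated 10 min at RT with compound (up to 57.5 uM final), then substrate plus GAPDH/TPI/NAD/arsenate coupling and diaphorase/resazurin added. Fluorescence read after 20 min at RT, 525/598 nm.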
# Cruzain Triton – inhibitors of Trypanosoma cruzi cruzain with detergent; actives 0.43% (n = 200,000); AID 1478; Potency, µM, for the others: max response, negative = inhibition, actives largely listed as inhibitors; purified cruzain, Z-FR-AMC fluorescence, 0.01% Triton;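 further: plate controls were neutral wells for no effect and buffer without enzyme for full effect; nearly all actives have a fitted effect of over 40% in size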
#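 Steps: dispense cruzain (1.5 nM final) in acetate buffer pH 5.5 with DTT and 0.01% Triton X-100; pin-transfer compounds; incubate 15 min RT; add Z-FR-AMC (2 uM final); read fluorescence every 30 s, using the 60 s intensity change.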
# Cruzain inh noDet – cruzain (T. cruzi) inhibition without detergent. P25779. purified cruzain, Z-FR-AMC fluorescence, no detergent. Potency, µM, for inactives: max response, negative = inhibition, usual class: inhibitors. actives 2.3% (n = 200,000). AID 1476;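 further: plate controls were enzyme without inhibitor for no effect and buffer without enzyme for full effect; nearly all actives have a fitted effect of over 40% in size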
#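 Detergent-free condition (0.00005% Triton X-100) in acetate buffer pH 5.5 with DTT. 1.5 nM enzyme and compound were pre-mixed 15 min, then 2 uM Z-FR-AMC substrate added; reaction progress from fluorescence change between first and third reads (60 s).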
# Starred values were filed as active, the others as inactive; ? = inconclusive; · = not tested or not shown; [ ] = remark or other dose. The call rests on the fitted dose curve; in most records, active means well fitted curve in the direction sought with a large enough effect; inconclusive means small, poorly fitted or top-dose-only effect, or another doubt; inactive means no such curve, though single readings can be large; an effect the other way counts as inactive or inconclusive. Unless noted, on the % scale 0 is the no-effect control and ±100 the full control effect; potency means the concentration at half of the fitted maximal effect.
SMILES,FBPA Giardia inh,Cruzain Triton,Cruzain inh noDet
Cc1ccc2oc3c(c(=O)c2c1)C(c1cccc(Br)c1)N(Cc1ccco1)C3=O (stereo not given),-3%,7%,25µM*
CS(=O)(=O)N1CCc2cc(-c3csc(NC(=O)C(c4ccccc4)c4ccccc4)n3)ccc21,-5%,2%,7.9µM*
CCCC(=O)Nc1sc(C)c(C)c1C#N,-4%,·,·
CC(=O)Nc1ccc2c(c1)C(=Nc1ccc(C(=O)O)cc1)c1ccccc1-2,·,0%,1%
CCOC(=O)Cc1csc(NC(=O)c2ccc(OC)c(OC)c2)n1,1%,-3%,4%
COc1cccc(C(=O)Nc2nc(-c3nnn(-c4ccccc4C(F)(F)F)c3C)ns2)c1,·,3%,2%
Cn1c(=O)oc2cc(S(=O)(=O)Nc3ccc4c(c3)OCO4)ccc21,-17%,2%,32µM*
C[C@@]12CC[C@@H]3[C@@H](CC[C@H]4C[C@@H](O)CC[C@]43C)[C@H]1CC[C@@H]2c1cc(C(F)(F)F)n[nH]1,·,-1%,-2%
CCOC(=O)C1=C(N)n2c(s/c(=C/c3ccccc3)c2=O)=C(C(=O)OCC)C1c1ccccc1 (stereo not given),·,-2%,-9%
Cc1cccc(Cl)c1NC[C@H](O)CN1CCN(C)CC1,·,-1%,-5%
CCOC(=O)C1CCCN(C(=O)c2ccc(NC(=O)c3nsc4ccccc34)cc2)C1 (stereo not given),·,-3%,7%
CCc1ccc(OCc2nnc(NC(=O)c3cccs3)s2)cc1,3%,2%,13µM*
CSc1ccc(/C=C/c2nc3ccccc3n2S(=O)(=O)c2ccc(Br)cc2)cc1,·,-12%,4%
COc1ccc(NCc2cc3cc4c(cc3n(CC(=O)Nc3ccc(F)cc3)c2=O)OCCO4)cc1,·,-5%,20µM*
COCC(=O)N1CCc2nc(-c3ccc(OC)cc3C)c3c(c2C1)CO[C@@H](c1ccccc1)C3,4%[12.9 µM],·,·
COc1ccc(C(=O)NNC2=NS(=O)(=O)c3ccccc32)cc1OC,-26%,·,·
COc1ccccc1NC(=O)CSc1ncc2c(n1)-c1ccccc1N(Cc1ccccc1C)S2(=O)=O,·,0%,7.9µM*
O=c1c2ccccc2n(Cc2ccccc2Cl)c(=O)n1CCc1ccccc1,·,-3%,-5%
COc1ccccc1NC(=O)C1=C(C)Nc2c(C(=O)Nc3ccc(F)cc3)cnn2C1c1ccc(Cl)cc1 (stereo not given),·,-4%,?
CCOc1ccccc1C(=O)Nc1cccc2ccc(C)nc12,·,-10%,0%
COc1ccc(/C=C/C(=O)NCC(=O)N/N=C/c2cc(Br)ccc2OCc2ccccc2)cc1,0%,3%,6.3µM*
COc1ccc(CN(C(=O)CSc2nnc(-c3ccccc3C)o2)c2ccc(F)cc2)cc1,0%,-5%,-9%
Cc1ccc(S(=O)(=O)Nc2ccccc2C(=O)c2ccc(C)c(C)c2)cc1,·,3%,-3%
CCCOc1ccc(NC(=O)CC2C(=O)N(c3cccc(OC)c3)C(=O)N2CCc2ccncc2)cc1 (stereo not given),·,-4%,?
O=C(Cn1c(=O)n(-c2ccccc2)c(=O)c2ccc(C(=O)NCc3ccc4c(c3)OCO4)cc21)Nc1ccc(Br)cc1F,·,-4%,?
SMILES,FBPA Giardia inh,Cruzain Triton,Cruzain inh noDet
O=C(CSc1ncc2c(n1)-c1ccc(Cl)cc1N(Cc1ccccc1)S2(=O)=O)Nc1ccc(F)c(F)c1,·,3%,-3%
COc1cc(NC(=O)c2cccs2)c(C(=O)OCC(=O)c2cc(C)n(-c3ccccc3)c2C)cc1OC,-3%,-11%,3.2µM*
CN(C)S(=O)(=O)c1cc(NC(=O)COC(=O)Cc2ccccc2)ccc1Cl,1%,-7%,-10%
CC(=O)c1cccc(NC(=S)NNC(=O)c2ccco2)c1,7%,·,·
CCOc1ccc2nc(NC(=O)Nc3ccccc3)sc2c1,3%,4%,?
Cc1cc(C)cc(-n2c(SCC(=O)Nc3ccc4c(c3)OCO4)nc3c([nH]c4ccccc43)c2=O)c1,·,-2%,6.3µM*
Cc1ccc(N2C(=O)C3C(C(=O)c4ccccc4)=NN(c4ccccc4)C3C2=O)cc1 (stereo not given),-3%,-7%,16µM*
O=C1CC(c2ccccc2Cl)Cc2c1cnn2-c1nc2ccccc2s1 (stereo not given),1%,-4%,13µM*
O=C(Nc1ccc(Cl)cc1)Nc1nnc(CSCc2ccccc2Cl)s1,4%,-1%,6.3µM*
O=C(Nc1ccc([N+](=O)[O-])cc1)C1CC1(c1ccccc1)c1ccccc1 (stereo not given),-7%,-9%,5%
O=C1c2ccccc2C(Nc2ccc3c(c2)OCO3)N1Cc1ccc2c(c1)OCO2 (stereo not given),?,-4%,25µM*
Cc1cc(C)c(S(=O)(=O)N2CCN(c3ccc([N+](=O)[O-])c(NCC4CCCO4)c3)CC2)c(C)c1 (stereo not given),2%,-8%,?
Cc1ccnc(NC(=S)NC(=O)/C=C/c2ccccc2)c1,-5%,-4%,?
O=C(CSc1nc2c([nH]c3ccccc32)c(=O)n1-c1ccc(F)cc1)Nc1ccc2c(c1)OCO2,·,-1%,1%
